These results are taken from PubChem BioAssay (EPA / NIEHS).

The source made the active and inactive calls. Rule for the calls: active = hit-call score of the fitted dose curve at least 0.9, where 1 is the maximum; inactive = score below 0.9.

Holding throughout (conditions): mRNA level, 48 h; actives raise or lower the signal
Read-out in one assay: CYP2C9 (gene 1559)
In words: LTEA_HepaRG_CYP2C9: Life Technologies and Expression Analysis (LTEA) Assay for CYP2C9 using HepaRG (AID 2283484). The procedure, abridged:
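Differentiated human HepaRG cells were exposed 48 h in serum-free induction medium to eight half-log concentrations up to 100 uM in 0.5% DMSO. CYP2C9 mRNA was measured by qRT-PCR, normalized to ACTB, GAPDH and POLR2A, and fitted bidirectionally against DMSO.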

Read-out in another assay: CYP2E1 (gene 1571)
In words: LTEA_HepaRG_CYP2E1: Life Technologies and Expression Analysis (LTEA) Assay for CYP2E1 using HepaRG (AID 2283485). The procedure, abridged: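 Differentiated HepaRG cells were treated in duplicate for 48 h with chemicals in 0.5% DMSO, from 100 uM downward in half-log dilutions. RNA was then analysed by qRT-PCR for CYP2E1 induction or loss.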

Read-out in a further assay: CYP4A11 (gene 1579)
In words: LTEA_HepaRG_CYP4A11: Life Technologies and Expression Analysis (LTEA) Assay for CYP4A11 using HepaRG (AID 2283486). The procedure, abridged: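 Differentiated HepaRG cells, 48 h after plating, exposed in duplicate for 48 h to 8 half-log concentrations up to 100 uM in 0.5% DMSO in serum-free induction medium. CYP4A11 mRNA measured by TaqMan qRT-PCR, normalized to ACTB, GAPDH and POLR2A.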

Read-out in assay [1]: Cytochrome P450 3A4 (Homo sapiens) (UniProt P08684)
In words: LTEA_HepaRG_CYP3A4: Life Technologies and Expression Analysis (LTEA) Assay for CYP3A4 using HepaRG (AID 2283487). The procedure, abridged: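 In a human hepatic line (HepaRG), duplicate wells were treated 48 h with up to 100 uM chemical in half-log dilutions. Endpoint: CYP3A4 mRNA induction or loss relative to 0.5% DMSO vehicle, by qRT-PCR.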

Read-out in assay [2]: DNA damage-inducible transcript 3 (DDIT3), DDIT3 (gene 1649)
In words: LTEA_HepaRG_DDIT3: Life Technologies and Expression Analysis (LTEA) Assay for DNA damage-inducible transcript 3 (DDIT3) using HepaRG (AID 2283488). The procedure, abridged:
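Changes in DDIT3 transcript, in either direction relative to 0.5% DMSO vehicle, were quantified by TaqMan qRT-PCR after 48 h chemical exposure of HepaRG cells at 8 concentrations, maximum 100 uM.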

Read-out in assay [3]: Pro-epidermal growth factor (Homo sapiens) (UniProt P01133)
In words: LTEA_HepaRG_EGF: Life Technologies and Expression Analysis (LTEA) Assay for Epidermal growth factor (EGF) using HepaRG (AID 2283489). Put shortly: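 HepaRG cells (~100,000/well, 48 h pre-culture) exposed in duplicate for 48 h in serum-free induction medium to 8 half-log concentrations up to 100 uM in 0.5% DMSO. EGF mRNA by qRT-PCR, normalized to ACTB/GAPDH/POLR2A; bidirectional fit versus DMSO.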

Read-out in assay [4]: Early growth response protein 1 (EGR1) transcription factor, EGR1 (gene 1958)
In words: LTEA_HepaRG_EGR1: Life Technologies and Expression Analysis (LTEA) Assay for Early growth response protein 1 (EGR1) transcription factor using HepaRG (AID 2283490). The procedure, abridged: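 Differentiated human HepaRG cells in serum-free induction medium were exposed in duplicate for 48 h to eight concentrations (top 100 uM, half-log steps) in 0.5% DMSO. EGR1 mRNA was quantified by qRT-PCR, normalized to ACTB, GAPDH and POLR2A, and fitted bidirectionally versus DMSO.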

Read-out in assay [5]: Ezrin (EZR), EZR (gene 7430)
Kind of assay: LTEA_HepaRG_EZR: Life Technologies and Expression Analysis (LTEA) Assay for Ezrin (EZR) using HepaRG (AID 2283491). Put shortly: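 Gain or loss of EZR mRNA is scored relative to 0.5% DMSO in human HepaRG cultures treated 48 h with test chemicals in duplicate, eight half-log concentrations from 100 uM.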

Read-out in assay [6]: Cytochrome P450 3A7 (Homo sapiens) (UniProt P24462)
Kind of assay: LTEA_HepaRG_CYP3A7: Life Technologies and Expression Analysis (LTEA) Assay for CYP3A7 using HepaRG (AID 2283492). Put shortly:
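Differentiated HepaRG cells in serum-free induction medium exposed 48 h in duplicate to 8-point half-log series from 100 uM top in 0.5% DMSO. CYP3A7 mRNA by qRT-PCR, normalized to ACTB/GAPDH/POLR2A, bidirectional fit versus DMSO.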

Read-out in a further assay: CYP3A5 (gene 1577)
Kind of assay: LTEA_HepaRG_CYP3A5: Life Technologies and Expression Analysis (LTEA) Assay for CYP3A5 using HepaRG (AID 2283493). The procedure, abridged: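 mRNA induction or loss of CYP3A5 assessed in HepaRG after 48 h dosing, 100 uM top concentration, duplicate wells; TaqMan qRT-PCR with ACTB, GAPDH, POLR2A normalization; 0.5% DMSO as negative control.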

Sequence of Cytochrome P450 3A4 (Homo sapiens) (P08684 whole entry, looked up): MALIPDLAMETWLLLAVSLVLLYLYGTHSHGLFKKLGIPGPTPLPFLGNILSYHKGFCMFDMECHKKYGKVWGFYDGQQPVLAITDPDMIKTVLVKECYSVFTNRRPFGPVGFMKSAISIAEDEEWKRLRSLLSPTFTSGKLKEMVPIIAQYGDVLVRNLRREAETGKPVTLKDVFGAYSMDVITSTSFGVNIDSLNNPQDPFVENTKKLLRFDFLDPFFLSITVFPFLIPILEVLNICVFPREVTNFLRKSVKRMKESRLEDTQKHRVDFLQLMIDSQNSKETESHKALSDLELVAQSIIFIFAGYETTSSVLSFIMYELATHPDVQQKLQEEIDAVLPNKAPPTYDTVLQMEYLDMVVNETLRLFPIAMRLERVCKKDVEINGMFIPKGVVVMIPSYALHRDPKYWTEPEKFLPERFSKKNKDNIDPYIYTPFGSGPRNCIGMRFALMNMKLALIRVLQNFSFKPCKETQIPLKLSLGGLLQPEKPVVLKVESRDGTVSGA
Sequence of Cytochrome P450 3A7 (Homo sapiens) (P24462 whole entry, looked up): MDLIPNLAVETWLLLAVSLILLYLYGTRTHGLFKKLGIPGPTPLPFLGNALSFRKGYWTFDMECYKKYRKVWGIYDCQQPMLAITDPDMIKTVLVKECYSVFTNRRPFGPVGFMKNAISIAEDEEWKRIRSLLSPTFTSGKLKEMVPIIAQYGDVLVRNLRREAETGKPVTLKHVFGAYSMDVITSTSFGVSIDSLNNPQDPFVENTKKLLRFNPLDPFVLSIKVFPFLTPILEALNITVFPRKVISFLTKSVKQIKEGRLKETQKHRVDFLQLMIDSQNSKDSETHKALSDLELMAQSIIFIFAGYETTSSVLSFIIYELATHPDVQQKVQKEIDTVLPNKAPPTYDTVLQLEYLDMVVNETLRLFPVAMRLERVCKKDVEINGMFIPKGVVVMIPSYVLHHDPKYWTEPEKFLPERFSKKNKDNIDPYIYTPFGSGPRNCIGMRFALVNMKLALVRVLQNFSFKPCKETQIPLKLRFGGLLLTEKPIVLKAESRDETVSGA

Take `C#CCOC(=O)[C@@H](C)Oc1ccc(Oc2ncc(Cl)cc2F)cc1`: the outcome (with CYP2C9 (gene 1559); with CYP2E1 (gene 1571); in [1]; in [2]; in [3]; in assay [4]) was inactive. In addition, the molecule was called inactive (in assay [5]; with CYP3A5 (gene 1577)). For the same molecule, the AC50 in the assay with CYP4A11 (gene 1579) is 19 µM (active); in [6], 50 µM (active).

For the molecule `COC(=O)CSc1cc(N=c2sc(=O)n3n2CCCC3)c(F)cc1Cl`, the outcome (with CYP2C9 (gene 1559); with CYP4A11 (gene 1579); in assay [2]; in assay [3]; in [4]; in assay [5]) was inactive. The molecule was called inactive with CYP3A5 (gene 1577). Besides, the AC50 with CYP2E1 (gene 1571) is 50 µM (active); in [1], 13.5 µM (active); in assay [6], 16 µM (active).

On to `CCCCCOC(=O)COc1cc(N2C(=O)C3=C(CCCC3)C2=O)c(F)cc1Cl`, for which the molecule was called inactive (with CYP2C9 (gene 1559); with CYP2E1 (gene 1571); with CYP4A11 (gene 1579); in assay [2]; in assay [3]; in [4]). Further, the call (in assay [5]; in assay [6]; with CYP3A5 (gene 1577)) was inactive. Moreover, in assay [1], the AC50 was 28 µM (active).

As to `CCCOC(=O)c1ccc(C(=O)OCCC)nc1`, the call (in the assay with CYP2C9 (gene 1559); with CYP2E1 (gene 1571); with CYP4A11 (gene 1579); in [1]; in assay [2]; in assay [3]) was inactive. For the same molecule, the result (in assay [4]; in assay [5]; in [6]; in the assay with CYP3A5 (gene 1577)) was inactive.

Regarding `C=CCOC(Cn1ccnc1)c1ccc(Cl)cc1Cl` (configuration not stated), the AC50 with CYP2C9 (gene 1559) was 33.1 µM (active); with CYP2E1 (gene 1571), 13.1 µM (active); with CYP4A11 (gene 1579), 28.1 µM (active); in assay [3], 85 µM (active); with CYP3A5 (gene 1577) it was 79.6 µM (active). Further, the call in assay [4] and in assay [5] was inactive.

In the case of `CCCCCCC(C)OC(=O)COc1nc(F)c(Cl)c(N)c1Cl` (configuration not stated), the molecule was called inactive (with CYP2E1 (gene 1571); with CYP4A11 (gene 1579); in assay [2]; in assay [3]; in [4]; in assay [5]). In addition, the result (in assay [6]; with CYP3A5 (gene 1577)) was inactive.

As to `S=C([S-])NCCNC(=S)[S-].[Mn+2]`, the AC50 was 2.23 µM (active) with CYP2C9 (gene 1559); 3.82 µM (active) in the assay with CYP2E1 (gene 1571); 3.33 µM (active) with CYP4A11 (gene 1579); 3.36 µM (active) in [1]; 6.1 µM (active) in [2]; 5.3 µM (active) in [3]. Besides, the AC50 was 6.62 µM (active) in [4], 3.49 µM (active) in [6] and 3.47 µM (active) in the assay with CYP3A5 (gene 1577). Moreover, in [5], the molecule was called inactive.

In the case of `CCNc1nc(N)nc(Cl)n1`, the outcome (with CYP2C9 (gene 1559); with CYP4A11 (gene 1579); in assay [2]; in assay [3]; in assay [4]; in [5]) was inactive. The call in the assay with CYP3A5 (gene 1577) was inactive. The AC50 with CYP2E1 (gene 1571) was 50 µM (active); in assay [1], 3.18 µM (active); in assay [6], 9.92 µM (active).

Consider `C[C@]12C[C@H](O)[C@H]3[C@@H](CCC4=CC(=O)CC[C@@]43C)[C@@H]1CC[C@@H]2C(=O)CO`, for which the call (with CYP2E1 (gene 1571); with CYP4A11 (gene 1579); in assay [3]; in [4]; in assay [5]; with CYP3A5 (gene 1577)) was inactive. For the same molecule, the AC50 in assay [6] was 50 µM (active).

For the molecule `COCCO`, the molecule was classed as inactive (with CYP2C9 (gene 1559); in the assay with CYP2E1 (gene 1571); in the assay with CYP4A11 (gene 1579); in [1]; in [2]; in assay [4]). Besides, the molecule was classed as inactive (in [5]; in assay [6]; with CYP3A5 (gene 1577)).

Consider `CN(C)C(=O)Nc1ccc(Cl)c(Cl)c1`, for which the result (with CYP2C9 (gene 1559); with CYP4A11 (gene 1579); in [1]; in assay [2]; in assay [3]; in assay [4]) was inactive. In addition, the result (in assay [5]; in [6]; with CYP3A5 (gene 1577)) was inactive. Besides, the AC50 with CYP2E1 (gene 1571) was 63 µM (active).

For `CCCCOCCOCCOCc1cc2c(cc1CCC)OCO2`, the concentration at half-maximal activity (AC50) with CYP2C9 (gene 1559) is 3.39 µM (active); in the assay with CYP2E1 (gene 1571), 14 µM (active). Moreover, the molecule was called inactive (with CYP4A11 (gene 1579); in [2]; in [3]; in assay [4]; in assay [5]; with CYP3A5 (gene 1577)).

Turning to `CCCCC(CC)COC(=O)c1ccccc1C(=O)O` (configuration not stated), the result (with CYP2C9 (gene 1559); in assay [2]; in assay [3]; in assay [4]; in assay [5]; with CYP3A5 (gene 1577)) was inactive. Moreover, the results for the AC50 in the assay with CYP2E1 (gene 1571) and with CYP4A11 (gene 1579) were 76.7 µM (active) and 50.8 µM (active), respectively.

For the molecule `CCCOC(=O)NCCCN(C)C`, the call (with CYP2C9 (gene 1559); in the assay with CYP2E1 (gene 1571); with CYP4A11 (gene 1579); in [1]; in [2]; in assay [3]) was inactive. Moreover, the call (in assay [4]; in assay [5]; in assay [6]; with CYP3A5 (gene 1577)) was inactive.

As a reminder, the AC50 is the midpoint of the concentration-response curve, whichever way the signal moves.
